{
  "source": "PubChem BioAssay (NCI)",
  "note": "Compounds without any hit were thinned out: in the full panel of roughly 83,000, 20% have a hit.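 How to read the values: 0–100, growth inhibition (40 = 60% inhibited); 0, no net growth; -100 to 0, cell death (-40 = 40% of starting cells died; -100 = all dead).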 Unmarked numbers belong to inactive results. Active and inactive are the calls of the source. The calls were made as follows: active = growth percent below 10; inactive = the rest.",
  "data": [
    {"tested_on": "SK-OV-3 ovarian", "experiment": "NCI-60 one-dose screen, 48 h (100 = growth as untreated, 0 = no growth, -100 = all killed)", "conditions": "10 µM", "values": [
      {"compound": "O=C1/C(=C/c2ccc(O)cc2)Oc2ccc(Cl)cc21", "growth": "111%"},
      {"compound": "COc1cc(C(=O)n2nc(N)c3c(C)cc(C)nc32)cc(OC)c1OC", "growth": "92.3%"},
      {"compound": "C#Cc1ccc(-n2c(/C=C/c3cc(OC)c(OC)c(OC)c3)nc3ncccc3c2=O)cc1", "growth": "65.9%"},
      {"compound": "COC(=O)[C@]12CC[C@@H](C)[C@H](C)[C@@H]1C1=CC[C@@H]3[C@@]4(C)C[C@@H](O)[C@H](O)[C@@](C)(CO)[C@@H]4[C@H](O)C[C@@]3(C)[C@]1(C)CC2", "growth": "-33.1% (active)"},
      {"compound": "Oc1ccccc1-c1nnc(Cn2c(Cc3cccc4ccccc34)nc3ccccc32)o1", "growth": "98.7%"},
      {"compound": "COc1ccc(-c2nc(SCC(=O)c3ccc(Br)cc3)[nH]c(=O)c2C#N)cc1", "growth": "113%"},
      {"compound": "COc1ccc(C2C=C(c3ccc(Cl)c(Cl)c3)N=C3SC(C)=CN32)cc1", "note": "(centres undefined)", "growth": "109%"},
      {"compound": "CCOc1nc(-c2ccccc2)cc2c(O)c(C(=O)NC(C)C)[nH]c(=O)c12", "growth": "98.6%"},
      {"compound": "S=c1c2ncccc2c(-c2ccccn2)nn1Cc1ccccn1", "growth": "93.5%"},
      {"compound": "COc1c(-c2c3sc(=O)[nH]c3nc3c2c(=O)[nH]n3C(C)C)cc2c(c1OC)OCO2", "growth": "99.5%"},
      {"compound": "Cc1c(C(=O)N[C@H](CO)Cc2ccccc2)[nH]c2ccc(Cl)cc2c1=O", "growth": "99.8%"},
      {"compound": "COc1cc(Cn2c(-c3ccccc3)c(Cl)c3c2-c2oncc2CC3)cc(OC)c1", "growth": "97.2%"},
      {"compound": "C/C=C\\COc1cc(C)c(Cl)cc1Cl", "growth": "112%"},
      {"compound": "CCOC(=O)CNC(=O)Nc1ccc(Oc2ccc(NC(=O)NCC(=O)OCC)cc2)cc1", "growth": "104%"}
    ]}
  ]
}
